# Where a chain is given by its changes, count along the chain named.
# Key:
# Assay in all cases: PBM; 200 nM protein, PBS
# Conditions in all cases: dsDNA, one strand shown
# [1] = target: HOXB9 (Homo sapiens, UniProt P17482 171-250, T197M)
# [2] = target: T1, PAX4 (Homo sapiens, UniProt O43316 9-242, R200K)
# T1 sequence: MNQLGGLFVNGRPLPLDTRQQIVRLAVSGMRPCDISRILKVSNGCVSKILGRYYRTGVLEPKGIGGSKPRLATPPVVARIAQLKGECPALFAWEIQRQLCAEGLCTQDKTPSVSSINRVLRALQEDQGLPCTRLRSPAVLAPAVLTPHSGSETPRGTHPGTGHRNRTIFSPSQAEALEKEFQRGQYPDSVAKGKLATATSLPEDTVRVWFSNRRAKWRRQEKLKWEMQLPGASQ
# [3] = target: T2, PAX4 (Homo sapiens, UniProt O43316 9-242)
# T2 sequence: T1 sequence with K192R
# [4] = target: HOXB9 (Homo sapiens, UniProt P17482 171-250)
# [5] = target: T3, PAX4 (Homo sapiens, UniProt O43316 9-242, R200Q)
# T3 sequence: T1 sequence with K192Q
# [6] = target: T4, PAX4 (Homo sapiens, UniProt O43316 9-242, F177V)
# T4 sequence: T1 sequence with F169V, K192R
# [7] = target: T5, PAX4 (Homo sapiens, UniProt O43316 9-242, F177Y)
# T5 sequence: T1 sequence with F169Y, K192R
# [8] = target: HOXB9 (Homo sapiens, UniProt P17482 171-250, R186Q)
# [9] = target: T6, PAX4 (Homo sapiens, UniProt O43316 9-242, R227W)
# T6 sequence: T1 sequence with K192R, R219W
# [10] = target: HOXC9 (Homo sapiens, UniProt P31274 178-260, K195R)
# [11] = target: HOXC9 (Homo sapiens, UniProt P31274 178-260)
# [12] = target: HOXC9 (Homo sapiens, UniProt P31274 178-260, R193K)
# [13] = target: HOXC9 (Homo sapiens, UniProt P31274 178-260, R222W)
# [14] = target: HOXC10 (Homo sapiens, UniProt Q9NYD6 254-340)
# [15] = target: ALX4 (Homo sapiens, UniProt Q9H161 200-286, Q225E)
# [16] = target: HOXD13 (Homo sapiens, UniProt P35453 263-343, T313R)
# [17] = target: HOXD13 (Homo sapiens, UniProt P35453 263-343)
# [18] = target: HOXC10 (Homo sapiens, UniProt Q9NYD6 254-340, K271E)
# [19] = target: HOXD13 (Homo sapiens, UniProt P35453 263-343, T313A)
# [20] = target: PRRX1 (Homo sapiens, UniProt P54821 80-166, F113S)
# [21] = target: PRRX1 (Homo sapiens, UniProt P54821 80-166)
# [22] = target: ALX4 (Homo sapiens, UniProt Q9H161 200-286)
# [23] = target: HOXA7 (Homo sapiens, UniProt P31268 116-202)
# [24] = target: HOXB6 (Homo sapiens, UniProt P17509 132-218, K202E)
# [25] = target: ALX3 (Homo sapiens, UniProt O95076 139-225, N203Q)
# [26] = target: HOXA7 (Homo sapiens, UniProt P31268 116-202, W177C)
# [27] = target: T7, NKX2-6 (Homo sapiens, UniProt A6NCS4 118-204, R150C)
# T7 sequence: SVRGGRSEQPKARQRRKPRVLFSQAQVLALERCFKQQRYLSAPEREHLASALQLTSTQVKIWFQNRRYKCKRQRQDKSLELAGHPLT
# [28] = target: HOXB6 (Homo sapiens, UniProt P17509 132-218)
# Chain of HOXB6 (Homo sapiens, UniProt P17509 132-218) (P17509 132-218): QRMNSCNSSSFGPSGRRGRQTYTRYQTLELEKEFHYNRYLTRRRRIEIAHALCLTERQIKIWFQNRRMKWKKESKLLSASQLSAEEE
# Chain of HOXB9 (Homo sapiens, UniProt P17482 171-250, R186Q) (P17482 171-250 R186Q): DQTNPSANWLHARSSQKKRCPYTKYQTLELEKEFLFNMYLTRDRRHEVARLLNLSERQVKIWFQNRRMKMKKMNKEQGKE
# Chain of HOXC9 (Homo sapiens, UniProt P31274 178-260) (P31274 178-260): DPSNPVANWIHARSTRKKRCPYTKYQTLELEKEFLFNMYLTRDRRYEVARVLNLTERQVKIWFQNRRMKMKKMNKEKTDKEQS
# Chain of HOXB9 (Homo sapiens, UniProt P17482 171-250, T197M) (P17482 171-250 T197M): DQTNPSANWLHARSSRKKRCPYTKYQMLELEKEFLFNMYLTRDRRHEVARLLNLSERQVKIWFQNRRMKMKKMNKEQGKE
# Chain of HOXC9 (Homo sapiens, UniProt P31274 178-260, R193K) (P31274 178-260 R193K): as the sequence (P31274 178-260) above, with R16K counted along it
# Chain of HOXC9 (Homo sapiens, UniProt P31274 178-260, K195R) (P31274 178-260 K195R): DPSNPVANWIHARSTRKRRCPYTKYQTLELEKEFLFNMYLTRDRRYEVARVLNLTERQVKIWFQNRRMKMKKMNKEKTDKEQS
# Chain of HOXB9 (Homo sapiens, UniProt P17482 171-250) (P17482 171-250): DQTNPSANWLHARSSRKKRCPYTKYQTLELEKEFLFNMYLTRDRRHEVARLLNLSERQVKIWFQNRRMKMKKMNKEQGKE
# Chain of HOXC9 (Homo sapiens, UniProt P31274 178-260, R222W) (P31274 178-260 R222W): as the sequence (P31274 178-260) above, with R45W counted along it
# Chain of ALX4 (Homo sapiens, UniProt Q9H161 200-286, Q225E) (Q9H161 200-286 Q225E): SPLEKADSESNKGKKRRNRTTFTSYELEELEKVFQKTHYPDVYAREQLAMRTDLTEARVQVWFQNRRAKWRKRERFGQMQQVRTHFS
# Chain of HOXB6 (Homo sapiens, UniProt P17509 132-218, K202E) (P17509 132-218 K202E): as the sequence (P17509 132-218) above, with K71E counted along it
# Chain of HOXD13 (Homo sapiens, UniProt P35453 263-343, T313R) (P35453 263-343 T313R): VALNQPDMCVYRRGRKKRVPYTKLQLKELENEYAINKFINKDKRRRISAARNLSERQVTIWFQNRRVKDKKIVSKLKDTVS
# Chain of HOXD13 (Homo sapiens, UniProt P35453 263-343, T313A) (P35453 263-343 T313A): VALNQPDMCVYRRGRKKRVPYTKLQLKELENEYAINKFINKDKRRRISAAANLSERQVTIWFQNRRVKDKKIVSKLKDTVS
# Chain of HOXC10 (Homo sapiens, UniProt Q9NYD6 254-340, K271E) (Q9NYD6 254-340 K271E): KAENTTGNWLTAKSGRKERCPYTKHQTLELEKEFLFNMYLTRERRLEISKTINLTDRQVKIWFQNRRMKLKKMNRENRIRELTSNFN
# Chain of HOXD13 (Homo sapiens, UniProt P35453 263-343) (P35453 263-343): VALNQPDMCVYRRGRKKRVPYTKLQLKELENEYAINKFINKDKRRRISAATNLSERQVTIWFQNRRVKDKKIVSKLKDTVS
# Chain of HOXC10 (Homo sapiens, UniProt Q9NYD6 254-340) (Q9NYD6 254-340): as the sequence (Q9NYD6 254-340 K271E) above, with E18K counted along it
# Chain of HOXA7 (Homo sapiens, UniProt P31268 116-202) (P31268 116-202): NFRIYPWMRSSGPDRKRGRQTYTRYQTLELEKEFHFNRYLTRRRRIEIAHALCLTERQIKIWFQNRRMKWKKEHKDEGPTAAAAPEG
# Chain of ALX3 (O95076 139-225 N203Q): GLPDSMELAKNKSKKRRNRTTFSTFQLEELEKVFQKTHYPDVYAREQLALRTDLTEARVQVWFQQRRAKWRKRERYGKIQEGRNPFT
# Chain of HOXA7 (Homo sapiens, UniProt P31268 116-202, W177C) (P31268 116-202 W177C): as the sequence (P31268 116-202) above, with W62C counted along it
# Chain of ALX4 (Homo sapiens, UniProt Q9H161 200-286) (Q9H161 200-286): as the sequence (Q9H161 200-286 Q225E) above, with E26Q counted along it
# Chain of PRRX1 (Homo sapiens, UniProt P54821 80-166) (P54821 80-166): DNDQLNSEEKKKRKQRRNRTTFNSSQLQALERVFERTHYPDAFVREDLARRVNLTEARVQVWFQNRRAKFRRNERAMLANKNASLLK
# Chain of PRRX1 (Homo sapiens, UniProt P54821 80-166, F113S) (P54821 80-166 F113S): as the sequence (P54821 80-166) above, with F34S counted along it
sequence,measurement,setting,value
CCCGCGGC,binding signal,[1],"8.53 upbm affinity estimate (log intensity, higher = more binding, comparable within an allelic series)"
same,binding signal,[2],"9.28 upbm affinity estimate (log intensity, higher = more binding, comparable within an allelic series)"
same,binding signal,[3],"9.32 upbm affinity estimate (log intensity, higher = more binding, comparable within an allelic series)"
same,binding signal,[4],"8.39 upbm affinity estimate (log intensity, higher = more binding, comparable within an allelic series)"
same,binding signal,[5],"9.34 upbm affinity estimate (log intensity, higher = more binding, comparable within an allelic series)"
same,binding signal,[6],"9.09 upbm affinity estimate (log intensity, higher = more binding, comparable within an allelic series)"
same,binding signal,[7],"9.18 upbm affinity estimate (log intensity, higher = more binding, comparable within an allelic series)"
same,binding signal,[8],"8.48 upbm affinity estimate (log intensity, higher = more binding, comparable within an allelic series)"
same,binding signal,[9],"9.24 upbm affinity estimate (log intensity, higher = more binding, comparable within an allelic series)"
GGTCCCGA,binding signal,[1],"8.6 upbm affinity estimate (log intensity, higher = more binding, comparable within an allelic series)"
same,binding signal,[10],"9.69 upbm affinity estimate (log intensity, higher = more binding, comparable within an allelic series)"
same,binding signal,[4],"8.47 upbm affinity estimate (log intensity, higher = more binding, comparable within an allelic series)"
same,binding signal,[11],"9.62 upbm affinity estimate (log intensity, higher = more binding, comparable within an allelic series)"
same,binding signal,[12],"9.59 upbm affinity estimate (log intensity, higher = more binding, comparable within an allelic series)"
same,binding signal,[8],"8.44 upbm affinity estimate (log intensity, higher = more binding, comparable within an allelic series)"
same,binding signal,[13],"9.74 upbm affinity estimate (log intensity, higher = more binding, comparable within an allelic series)"
AATAAAAC,binding signal,[1],"9.76 upbm affinity estimate (log intensity, higher = more binding, comparable within an allelic series)"
same,binding signal,[14],"12.3 upbm affinity estimate (log intensity, higher = more binding, comparable within an allelic series)"
same,binding signal,[15],"10.6 upbm affinity estimate (log intensity, higher = more binding, comparable within an allelic series)"
same,binding signal,[4],"11.8 upbm affinity estimate (log intensity, higher = more binding, comparable within an allelic series)"
same,binding signal,[16],"10.9 upbm affinity estimate (log intensity, higher = more binding, comparable within an allelic series)"
same,binding signal,[17],"11.9 upbm affinity estimate (log intensity, higher = more binding, comparable within an allelic series)"
same,binding signal,[18],"11.7 upbm affinity estimate (log intensity, higher = more binding, comparable within an allelic series)"
same,binding signal,[19],"11.6 upbm affinity estimate (log intensity, higher = more binding, comparable within an allelic series)"
same,binding signal,[8],"11.5 upbm affinity estimate (log intensity, higher = more binding, comparable within an allelic series)"
same,binding signal,[13],"11.2 upbm affinity estimate (log intensity, higher = more binding, comparable within an allelic series)"
CAGAAGCC,binding signal,[1],"8.6 upbm affinity estimate (log intensity, higher = more binding, comparable within an allelic series)"
same,binding signal,[20],"9.41 upbm affinity estimate (log intensity, higher = more binding, comparable within an allelic series)"
same,binding signal,[4],"8.72 upbm affinity estimate (log intensity, higher = more binding, comparable within an allelic series)"
same,binding signal,[8],"8.73 upbm affinity estimate (log intensity, higher = more binding, comparable within an allelic series)"
same,binding signal,[21],"9.47 upbm affinity estimate (log intensity, higher = more binding, comparable within an allelic series)"
TCCCGGGA,binding signal,[1],"8.9 upbm affinity estimate (log intensity, higher = more binding, comparable within an allelic series)"
same,binding signal,[22],"8.7 upbm affinity estimate (log intensity, higher = more binding, comparable within an allelic series)"
same,binding signal,[15],"8.23 upbm affinity estimate (log intensity, higher = more binding, comparable within an allelic series)"
same,binding signal,[4],"8.93 upbm affinity estimate (log intensity, higher = more binding, comparable within an allelic series)"
same,binding signal,[8],"8.89 upbm affinity estimate (log intensity, higher = more binding, comparable within an allelic series)"
AATAATAA,binding signal,[1],"9.97 upbm affinity estimate (log intensity, higher = more binding, comparable within an allelic series)"
same,binding signal,[23],"10.8 upbm affinity estimate (log intensity, higher = more binding, comparable within an allelic series)"
same,binding signal,[24],"10 upbm affinity estimate (log intensity, higher = more binding, comparable within an allelic series)"
same,binding signal,[25],"8.58 upbm affinity estimate (log intensity, higher = more binding, comparable within an allelic series)"
same,binding signal,[13],"11.1 upbm affinity estimate (log intensity, higher = more binding, comparable within an allelic series)"
same,binding signal,[26],"8.85 upbm affinity estimate (log intensity, higher = more binding, comparable within an allelic series)"
CCCCCAGA,binding signal,[1],"8.56 upbm affinity estimate (log intensity, higher = more binding, comparable within an allelic series)"
same,binding signal,[10],"9.67 upbm affinity estimate (log intensity, higher = more binding, comparable within an allelic series)"
same,binding signal,[4],"8.41 upbm affinity estimate (log intensity, higher = more binding, comparable within an allelic series)"
same,binding signal,[11],"9.59 upbm affinity estimate (log intensity, higher = more binding, comparable within an allelic series)"
same,binding signal,[12],"9.69 upbm affinity estimate (log intensity, higher = more binding, comparable within an allelic series)"
same,binding signal,[8],"8.47 upbm affinity estimate (log intensity, higher = more binding, comparable within an allelic series)"
same,binding signal,[13],"9.54 upbm affinity estimate (log intensity, higher = more binding, comparable within an allelic series)"
AGGCCTGG,binding signal,[1],"8.45 upbm affinity estimate (log intensity, higher = more binding, comparable within an allelic series)"
same,binding signal,[24],"8.94 upbm affinity estimate (log intensity, higher = more binding, comparable within an allelic series)"
same,binding signal,[4],"8.43 upbm affinity estimate (log intensity, higher = more binding, comparable within an allelic series)"
same,binding signal,[27],"9.48 upbm affinity estimate (log intensity, higher = more binding, comparable within an allelic series)"
same,binding signal,[8],"8.44 upbm affinity estimate (log intensity, higher = more binding, comparable within an allelic series)"
same,binding signal,[28],"8.97 upbm affinity estimate (log intensity, higher = more binding, comparable within an allelic series)"
CCATAAAC,binding signal,[1],"9.33 upbm affinity estimate (log intensity, higher = more binding, comparable within an allelic series)"
same,binding signal,[10],"12.4 upbm affinity estimate (log intensity, higher = more binding, comparable within an allelic series)"
same,binding signal,[4],"11.8 upbm affinity estimate (log intensity, higher = more binding, comparable within an allelic series)"
same,binding signal,[11],"12.6 upbm affinity estimate (log intensity, higher = more binding, comparable within an allelic series)"
same,binding signal,[16],"10.8 upbm affinity estimate (log intensity, higher = more binding, comparable within an allelic series)"
same,binding signal,[12],"12.5 upbm affinity estimate (log intensity, higher = more binding, comparable within an allelic series)"
same,binding signal,[17],"12.1 upbm affinity estimate (log intensity, higher = more binding, comparable within an allelic series)"
same,binding signal,[18],"11.3 upbm affinity estimate (log intensity, higher = more binding, comparable within an allelic series)"
same,binding signal,[19],"11.8 upbm affinity estimate (log intensity, higher = more binding, comparable within an allelic series)"
same,binding signal,[8],"11.5 upbm affinity estimate (log intensity, higher = more binding, comparable within an allelic series)"
same,binding signal,[13],"10.8 upbm affinity estimate (log intensity, higher = more binding, comparable within an allelic series)"

# Reference: paper PMC11006913
